Hits are enriched below; roughly 2.3% of the tested compounds scored in any of these assays.
ADAM10 inh: inhibitors of human ADAM10 | O14672 | hit rate 0.62% among 370,000 | recombinant ADAM10, EDANS/DABCYL FRET peptide cleavage, 3 h | inhibition, % at 7 µM;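 active means inhibition above a per-campaign cutoff equal to the mean of compounds falling between control-based bounds plus 3 SD, cut at about 20% in these data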;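 further: 0% = DMSO wells while the 100% control is not disclosed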
V-ATPase pHluor: regulators of yeast V-ATPase proton transport; response, % at 10 µM; AID 504577; S. cerevisiae, pHLuorin cytosolic pH fluorescence; hit rate 0.37% among 350,000; in the data active means response mostly above about 7.3%, no sharp cut-off; inactive means mostly below about 5.4%; further: actives read high
proKLK7 act: activates the human kallikrein-7 zymogen | hit rate 0.9% among 370,000 | purified proKLK7, EDANS-DABCYL substrate fluorescence; 100% is mature enzyme control, 0% vehicle | AID 652039 | activation, % at 7 µM;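 active means activation above the mean of all tested compounds plus 3 SD, computed per campaign excluding outliers beyond control limits, cut at about 13% in these data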
Target sequence (P49862 whole entry, looked up): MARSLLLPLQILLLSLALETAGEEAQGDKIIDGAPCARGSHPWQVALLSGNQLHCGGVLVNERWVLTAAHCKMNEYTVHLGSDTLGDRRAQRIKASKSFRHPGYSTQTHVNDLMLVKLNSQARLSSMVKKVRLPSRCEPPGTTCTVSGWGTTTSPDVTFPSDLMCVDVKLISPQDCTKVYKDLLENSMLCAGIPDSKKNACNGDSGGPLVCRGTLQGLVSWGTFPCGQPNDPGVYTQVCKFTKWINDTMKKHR
ADAM17 inh: inhibits human ADAM17; recombinant ADAM17, EDANS/DABCYL FRET peptide cleavage; P78536; AID 720648; inhibition, % at 6.95 µM; hit rate 0.83% among 370,000;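 active means inhibition above the mean of compounds lying between control limits plus 3 SD, set per campaign, cut at about 8.5% in these data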;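 further: 0% = DMSO-only wells as the low control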
KLK7 act conf: proKLK7 activation, confirmation; shares compounds with proKLK7 act; purified proKLK7, EDANS-DABCYL substrate fluorescence; scaled: vehicle 0, mature enzyme 100; activation, % at 7 µM; hit rate 68% among 3,200; AID 686949;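 active means activation, as change over the incubation, above the mean of all tested compounds plus 3 SD, cut at about 13% in these data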
EDANS interfere: counter-screen for kallikrein-7 activators: EDANS-DABCYL optical interference; activation, % at 7 µM; EDANS-DABCYL substrate fluorescence interference, no enzyme, 4 h; solvent 0%, active enzyme control 100%; hit rate 80% among 3,200; AID 686952; shares compounds with proKLK7 act;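 active means activation above the all-compound mean plus 3 SD, ignoring values outside control-based bounds, cut at about 4.8% in these data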;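 further: value is the 4 h activation minus the activation read at time zero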
An asterisk follows results filed as active.

For C=CCn1c(N)c(C(=O)Nc2ccccc2)c2nc3ccccc3nc21 the results were ADAM10 inh -73, V-ATPase pHluor -1, proKLK7 act -5 and ADAM17 inh -21.
For COc1ccc(C(=O)NC(=S)Nc2ccc(N3CCCC3)cc2)cc1 the results were ADAM10 inh -8, V-ATPase pHluor 3, proKLK7 act 0 and ADAM17 inh -1.
COc1ccc(NC(=O)C2Cc3c(-c4cccc(F)c4)ccnc3O2)cc1 (stereo unspecified) was read as ADAM10 inh 2, proKLK7 act 0 and ADAM17 inh -3.
CCOCCCn1c(=N)c(C(N)=S)cc2c(=O)n3cccc(C)c3nc21 was read as ADAM10 inh inactive, V-ATPase pHluor 8, proKLK7 act 29*, ADAM17 inh -246, KLK7 act conf 2 and EDANS interfere 3.
Screening COc1cc2ccc(=O)oc2cc1OCC(O)C(C)(C)O (stereo unspecified) returned ADAM10 inh inactive, V-ATPase pHluor -1, proKLK7 act 21*, ADAM17 inh inactive, KLK7 act conf 33* and EDANS interfere 48*.
O=C(N/N=C/c1ccco1)/C(=C/c1cccc([N+](=O)[O-])c1)NC(=O)c1ccccc1 was read as ADAM10 inh -10, V-ATPase pHluor -3, proKLK7 act 0 and ADAM17 inh 0.
N#Cc1ccc(C(=O)Oc2coc(CSc3ncccn3)cc2=O)cc1 was read as ADAM10 inh -4 and ADAM17 inh 0.
`O=C1c2ccccc2/C(=C\c2ccc(O[C@@H]3CCCCO3)cc2)N1c1ccccc1` gave ADAM10 inh -176, proKLK7 act 100*, ADAM17 inh -46, KLK7 act conf 4 and EDANS interfere 15*.
For CCOC(=O)CC[C@H](NC(=O)[C@@H]1CC=C[C@@H]2CCN(Cc3ccc(Cl)cc3)C(=O)[C@@H]21)C(=O)OCC the results were ADAM10 inh 1 and ADAM17 inh -4.
For N#Cc1ccc(-c2ccc(OCC(=O)Nc3cccnc3)cc2)cc1 the results were ADAM10 inh -15, V-ATPase pHluor 0, proKLK7 act 18*, ADAM17 inh -9, KLK7 act conf -1 and EDANS interfere -1.
Screening COc1c2c(cc3ccc(=O)oc13)CCO2 returned ADAM10 inh -334, V-ATPase pHluor -2, proKLK7 act 20*, ADAM17 inh -139, KLK7 act conf 28* and EDANS interfere 29*.
Screening CCOC(=O)c1c(-c2ccccc2)oc2ccc(OCC(O)CN(C)C)cc12 (stereo unspecified) returned ADAM10 inh inactive, V-ATPase pHluor 3, proKLK7 act 17*, ADAM17 inh -144, KLK7 act conf -13 and EDANS interfere -11.
Screening COCc1cc(N2CCN(C(=O)OC(C)(C)C)C[C@H]2C)ccc1N1CCN(Cc2ccccc2)[C@H](C)C1 returned ADAM10 inh -3, proKLK7 act 1 and ADAM17 inh 0.
For CCN(CC)CC(O)COC(c1ccccc1)c1ccccc1 (stereo unspecified) the results were ADAM10 inh -11, V-ATPase pHluor 1, proKLK7 act 0 and ADAM17 inh -8.
`CN(C(=O)c1cnccn1)c1nnc(-c2cnccn2)s1` gave ADAM10 inh -21, V-ATPase pHluor -1, proKLK7 act 20*, ADAM17 inh -13, KLK7 act conf 38* and EDANS interfere 42*.
C=CCn1c(N)c(C(=O)OC(C)CC)c2nc3ccccc3nc21 (stereo unspecified) was read as ADAM10 inh inactive, V-ATPase pHluor 3, proKLK7 act 69*, ADAM17 inh inactive, KLK7 act conf -33 and EDANS interfere -19.
Screening COc1c2occc2cc2ccc(=O)oc12 returned ADAM10 inh -13, V-ATPase pHluor 3, proKLK7 act 1 and ADAM17 inh -1.
Screening Cc1ccc(-c2cc(C(=O)N3CCCC3)c3ccccc3n2)s1 returned ADAM10 inh inactive, V-ATPase pHluor 2, proKLK7 act 2 and ADAM17 inh inactive.
Screening COc1ccccc1N(O)C1CC(=O)N(c2ccc(F)cc2)C1=O (stereo unspecified) returned ADAM10 inh 12, V-ATPase pHluor -5, proKLK7 act 6 and ADAM17 inh 1.
For CCn1nc2cc(C(=O)NCCc3cccs3)ccc2c1OC the results were ADAM10 inh inactive, V-ATPase pHluor -5, proKLK7 act 18*, ADAM17 inh -196, KLK7 act conf 8 and EDANS interfere 3.
CCOc1ccccc1C(=O)OCC(=O)Nc1cccc(S(=O)(=O)NC2=NCCCCC2)c1 was read as ADAM10 inh -6, V-ATPase pHluor -6, proKLK7 act 0 and ADAM17 inh -5.
`COc1ccc(NC(=O)c2sc3nc(-c4cccnc4)ccc3c2N)cc1OC` gave ADAM10 inh -1, V-ATPase pHluor -15, proKLK7 act 56*, ADAM17 inh -2, KLK7 act conf 15* and EDANS interfere 16*.
Screening COC(=O)C(C)Oc1cc(OC(C)C(=O)OC)c2c(C)c(Cl)c(=O)oc2c1 (stereo unspecified) returned ADAM10 inh inactive, V-ATPase pHluor -4, proKLK7 act 65*, ADAM17 inh inactive, KLK7 act conf -40 and EDANS interfere 29*.
`CCN1C(=O)c2cccc3c(S(=O)(=O)NCc4ccccn4)ccc1c23` gave ADAM10 inh inactive, V-ATPase pHluor 3, proKLK7 act 53*, ADAM17 inh -223, KLK7 act conf 62* and EDANS interfere 56*.
O=S(=O)(NCc1ccccc1)NCc1ccccc1F was read as ADAM10 inh -2, V-ATPase pHluor -1, proKLK7 act 1 and ADAM17 inh 0.
`O=c1c(-c2ccccc2Cl)coc2c(CN3CCCCC3)c(O)ccc12` gave ADAM10 inh inactive, V-ATPase pHluor 1, proKLK7 act 60*, ADAM17 inh inactive, KLK7 act conf 74* and EDANS interfere 74*.
For Cn1c(=O)c2[nH]c(-c3ccccc3Cl)c(O)c2n(C)c1=O the results were ADAM10 inh -2, V-ATPase pHluor -1, proKLK7 act 58*, ADAM17 inh 0, KLK7 act conf 71* and EDANS interfere 77*.
`CN(C)[C@@H]1CCN(c2ccc3c(c2)OCCCN(C2CC2)S3(=O)=O)C1` gave ADAM10 inh -8, proKLK7 act -1 and ADAM17 inh -6.
Screening CN(C(=O)c1cccnc1)c1nnc(-c2ccccn2)s1 returned ADAM10 inh -204, V-ATPase pHluor 6, proKLK7 act 73*, ADAM17 inh -65, KLK7 act conf 39* and EDANS interfere 37*.
For O=S(=O)(c1cccs1)N1CCCc2nc(-c3ccc(F)cc3)ccc21 the results were ADAM10 inh 1, proKLK7 act 0 and ADAM17 inh 4.
`Cc1ccc(Cl)cc1NC(=O)OCCN(C)C(=O)Nc1cc(Cl)ccc1C` gave ADAM10 inh -1, proKLK7 act 0 and ADAM17 inh 1.

Source: PubChem BioAssay (several laboratories)
